Consider 40 molecules from PubChem BioAssay (NCI).

This is part of a sample that, as a whole, favours compounds with a hit. Of some 83,000 tested, about 20% had one in any assay.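 Cell lines were cultured in 96-well plates, exposed to a single compound concentration, and assessed for percent growth 48 hours later.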 The source made the active and inactive calls.

This assay has as its system BT-549 breast. Description: NCI-60 one-dose screen, 48 h (100 = growth as untreated, 0 = no growth, -100 = all killed). To be noted: 10 µM unless noted. The method, then:
Growth inhibition of the BT-549 human tumor cell line is measured as a screen for anti-cancer activity. Cells are grown in 96 well plates and exposed to the test compound for 48 hours. Compounds are tested at a single concentration, which is 10^-5 M for most compounds. The reported endpoint is percent growth (GI% or GIPRCNT), where numbers from 0 - 100% represent growth inhibition, and numbers from -100% - 0 represent cell death. For example, a value of 40 represents 60% growth inhibition. A value of 0 means no net growth occurred over the course of the experiment. A value of -40 indicates 40% of cells at the beginning of the experiment died by the end of the experiment. A value of -100 means all cells are dead at the end of the experiment.
NCI-60 Human Tumor Cell Lines Screen was performed using the standard one-dose NCI protocol, which is described in more detail at https://dtp.cancer.gov/discovery_development/nci-60/default.htm.
Compounds with GIPRCNT values below 10 were considered active. Activity score was based on GIPRCNT using the following formula: […]
Score is 0 for GIPRCNT values of 100 or above, 50 for GIPRCNT values of 0, and 100 for GIPRCNT values of -100.
For `CCCCCCC(C(=O)OCC)(C(=O)OCC)C1CCCCCC1`, the growth is 104% (inactive).
`Cc1ccc(NCc2cn(-c3ccc(C(=O)O)cc3)nc2-c2ccc(C(=O)O)cc2)cc1`: the growth was 108% (inactive).
The result for `CCCCCCCCCCCCCCCC[n+]1cccc(C#N)c1` reads 90.3% (inactive); that for `CC(O)CN(CCO)CCN(CCO)CC(C)O` (stereo not given), 105% (inactive).
`CNc1ccc(Nc2ccc(S(=O)(=O)O)cc2)c2c1C(=O)c1ccccc1C2=O`: the growth is 99.5% (inactive).
The result for `CCCCS(=O)(=O)c1cc(Nc2ccc(O)c3c2C(=O)c2ccccc2C3=O)ccc1C` reads 91.6% (inactive); that for `CCOC(=O)C1C(=O)C(=O)N(C(C)C)C1C(=O)OCC` (stereo not given), 119% (inactive).
On to `CC1CCCCC[N+]12CCCC2` (stereo not given), for which the growth was 107% (inactive).
Regarding `COc1cc(NC(C)CCCN)c2nccc(C)c2c1OC` (stereo not given), the growth was 98.2% (inactive).
The result for `CC(=O)C(CO)C(=O)Nc1ccccc1` (stereo not given) reads 106% (inactive).
Consider `COc1cc(CCNc2cnc3cc(N)cc(N)c3n2)cc(OC)c1`, for which the growth is 113% (inactive).
The same measure for `O=C(O)c1ccc(-c2nn(-c3ccc(C(=O)O)cc3)cc2CNc2ccc(Br)cc2)cc1`: 98.8% (inactive).
With `COc1ccc2c(N)ncc(C#Cc3cc(C(=O)Nc4ccc(CN5CCN(C)CC5)c(C(F)(F)F)c4)cnc3C)c2c1`, the growth was 46% (inactive).
The result for `CCOC1=C(Cl)C(=O)C(OCC)=C(Cl)C1=O` reads 114% (inactive); that for `C#CCCCCCCC[C@@H]1OC(=O)[C@H]([C@@H](C)CC)NC(=O)[C@H]([C@@H](C)CC)NC(=O)CC(=O)[C@@H]1C`, 108% (inactive).
`NC(N)=Nc1ccc(/C=C2\C=Cc3ccccc32)cc1`: the growth is 81.5% (inactive).
`O=C(O)CS(=O)c1ccc(Cl)cc1` (stereo not given): the growth was 99.8% (inactive).
Consider `OCCN1CCCN(CCCN2c3ccccc3Sc3ccc(C(F)(F)F)cc32)CC1`, for which the growth was 72.3% (inactive).
The same measure for `COC1=C(OC)C(=O)c2ccccc2C1=O`: 101% (inactive); for `CCCCCCCCCC[N+](C)(C)N`: 84.2% (inactive).
The same measure for `COC(=O)c1ccc2[nH]c(O)c(C(=Nc3ccc(N(C)C(=O)CN4CCN(C)CC4)cc3)c3ccc(C)cc3)c2c1`: -39.5% (active); for `O=C(N/N=C/c1cc(Cl)ccc1O)C(=O)N/N=C/c1cc(Cl)ccc1O`: 86.9% (inactive).
With `CCCCCCCCCCCCOC(=O)/C=C\C(=O)NC(N)=O`, the growth is 67.7% (inactive).
The same measure for `Cc1ncc(C(=O)Nc2ccc(CN3CCN(C)CC3)c(C(F)(F)F)c2)cc1C#Cc1c(N)ncc2ccccc12`: -96.4% (active); for `CCOC(=O)c1ccc2n1CCCc1cnc(NC(C)=O)nc1-2`: 104% (inactive).
Turning to `C[C@]12CC[C@H]3[C@@H](CC[C@H]4C[C@@H](O)CC[C@@]43C)[C@@H]1CC(=O)C2`, the growth is 103% (inactive).
As to `COc1cc(OC)c2c(=O)cc(-c3ccccc3)oc2c1`, the growth was 109% (inactive).
The result for `C=CCC(CCC(CC=C)C(=O)OCC)C(=O)OCC` (stereo not given) reads 96.3% (inactive); that for `C/C(CCC(=O)O)=N/Nc1ccc([N+](=O)[O-])cc1`, 89.1% (inactive).
The same measure for `CCCCCCNc1nc(N2CCOCC2)c2[nH]c(NCCCCCC)nc2n1`: -81.4% (active); for `c1cc[c]([Bi]([c]2ccccc2)[c]2ccccc2)cc1`: 96.8% (inactive); for `Clc1ccc(N/N=C/c2ccccn2)nc1`: 23.4% (inactive).
With `C/C(=N\Nc1cccc(Cl)n1)c1ccccn1`, the growth was 22.9% (inactive).
The result for `CCCCN(CCCC)CC(O)CN(CC)CC` (stereo not given) reads 96.1% (inactive); that for `CC(C)(C)C(=O)OCOP(=O)(OCOC(=O)C(C)(C)C)C1CC(O)N(O)C1=O` (stereo not given), -8.94% (active).
The same measure for `COc1cc(-c2cc3cnccc3c3nc(N)c4ccncc4c23)cc(OC)c1OC`: 42.2% (inactive); for `CC(=O)c1cc(Nc2cc(C)nc(N)n2)cc(C(C)=O)c1`: 98.7% (inactive).
On to `CCCCN(CCCC)c1ccc(C(=O)O)cc1`, for which the growth is 97% (inactive).
The result for `CC1=C(C)C(=O)C(C(C)C2=C(C)C(=O)C(C)=C(C)C2=O)=C(C)C1=O` reads 83.5% (inactive); that for `CC(C)OC(=O)c1ccc2n1CCCc1cnc(Nc3ccccc3)nc1-2`, 86.4% (inactive).
